Most compounds without a hit are left out; they make up all but 6.9% or so of the library.
CSC inhib – cancer stem cell inhibition. cancer stem cell-like cells viability, luminescence. inhibition, % at 7.5 µM. hit rate 1.1% among 300,000. AID 2717; in the data active = inhibition above about 75%; inconclusive = no clear call, values can overlap the other calls; tested in HMLE shEcad cells
MPTP inh – blocks calcium-induced mitochondrial swelling. isolated mouse mitochondria, Ca2+ swelling absorbance, 30 min. inhibition, % at 10 µM. hit rate 1.4% among 360,000. AID 602449;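 active = inhibition of 50% or more, scaled per plate between neutral and stimulator controls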
SKKanGAS inh – SKKanGAS growth inhibition. hit rate 1.3% among 300,000. inhibition, % at 7.5 µM. S. pyogenes SKKanGAS, kanamycin growth, BacTiter-Glo, 6 h;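 active = mean replicate score, as percent of positive control median, at least 50; inconclusive = mean below 50 but one replicate at or above 50; inactive = mean and every replicate below 50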;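 also: strain carries kanamycin resistance gene driven by streptokinase promoter and grows in 40 µg/ml kanamycin; loss of luminescence reflects streptokinase promoter inhibition or plain growth inhibition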
NR3A LBD binder – NR3A (human) ligand-binding domain modulation; NR3A LBD differential scanning fluorimetry, Tm shift; 0% = protein alone, 100% = glycine-bound protein; Tm shift relative to glycine control, % at 25 µM; hit rate 2.5% among 340,000; AID 1259313;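 active = melting temperature shift of at least 10% of the positive control shift, at one fixed dose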
Mdm2 MdmX PPI – disrupts the human Mdm2-MdmX interaction; O15151+Q00987; SaOS-2 split-luciferase Mdm2/MdmX complementation, luminescence; inhibition, % at 8 µM; hit rate 3% among 330,000;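 active = inhibition of at least 50% at 8 µM in the primary screen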
Beta cell apopt – blocks beta cell apoptosis; hit rate 0.8% among 300,000; INS-1E cytokine-induced death, ATP luminescence, 48 h; percent of positive-control rescue, neutral wells zero; protection from apoptosis, % (no concentration beside the values);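 active = Every replicate reaches about 75%, or at least half do and their mean reaches it too, limit read from the data; inconclusive = At least half of replicates reach the limit but their mean does not; inactive = Under half of replicates reach the limit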;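 also: higher means more ATP so stronger rescue from cytokine killing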
Each line names hits and unclear results; the compound was inactive in the other large screens.

CC(C)C[C@H]1CNC(=S)N1CC1CCCN1C[C@H](CC(C)C)N1C[C@H](Cc2ccc(O)cc2)N(CC2CCCCCC2)C1=S (some centres not stated)	none (no result: CSC inhib, SKKanGAS inh, Mdm2 MdmX PPI, Beta cell apopt)
O=C1c2ccccc2C(=O)c2c1ccc1c(=O)n(-c3ccccc3)[nH]c21	none
CCc1noc(C)c1C(=O)Nc1nnc(C(CC)CC)s1	none (no result: SKKanGAS inh)
Cc1cccc(NC(=O)c2ccc(NC(=O)c3ccccc3Br)cc2)c1	NR3A LBD binder 27
Cc1c(O)ccc2c(-c3ccccc3)cc(=O)oc12	none
CCC1(C)Cc2c(sc3nc(SC)[nH]c(=S)c23)CO1 (configuration not stated)	SKKanGAS inh 85 (no result: CSC inhib, MPTP inh, Beta cell apopt)
CCCn1c(CN(Cc2ccccc2)Cc2ccccc2)nc2c1c(=O)n(C)c(=O)n2C	NR3A LBD binder 14
COc1ccc(COc2cc(-c3cccc(OC)c3)nc3ccc(NC(=O)c4ccc(N(C)C)cc4)cc23)cc1	CSC inhib 80
CC(=O)c1cccc(NS(=O)(=O)c2ccc(-c3cc(C)no3)s2)c1	none
CCN(C(=O)C1CC1)C1CCS(=O)(=O)C1 (configuration not stated)	none
CC(NC(=O)C1CCCC1)c1ccccc1 (configuration not stated)	none (no result: CSC inhib, SKKanGAS inh, Mdm2 MdmX PPI, Beta cell apopt)
COc1ccc(C(=O)Nc2ccc(OC)c([N+](=O)[O-])c2)cc1Br	NR3A LBD binder 30
CCc1nn2c(NCCOC)cc(C)nc2c1-c1ccc(F)cc1	none
Cc1nc(C(F)(F)F)c(C(=O)N/N=C(\N)c2cccnc2)s1	none
CCOc1ccc(-c2cccc(NS(=O)(=O)c3cc([N+](=O)[O-])ccc3C)c2)nn1	NR3A LBD binder 11 (no result: Beta cell apopt)
Cn1cccc1C(=O)C(=O)Nc1ccc(F)c(F)c1	none
COC(=O)c1ccc([C@H](NC(=O)c2ccco2)[C@]2(C)C[C@H]2C2CCCCC2)cc1	none
Cc1cc(Nc2nc(Cl)c(Cl)cc2Cl)n(-c2ccccc2)n1	CSC inhib 99
CN1CCC(N(C)C(=O)c2cccc(S(=O)(=O)N3CCc4ccccc43)c2)CC1	none (no result: SKKanGAS inh)
CC(=O)Nc1cccc(-c2ccnc3c2CC(C(=O)NCc2ccco2)O3)c1 (configuration not stated)	none (no result: CSC inhib, SKKanGAS inh, NR3A LBD binder, Mdm2 MdmX PPI, Beta cell apopt)
CCOc1ccc(NC(=O)CN(C)C(=O)CC2OC(=O)c3ccccc32)cc1OCC (configuration not stated)	none (no result: Beta cell apopt)
COc1ccc(CNC(=O)C2CCN(C(=O)Cc3ccccc3)CC2)cc1	none (no result: CSC inhib)
COc1ccc(C(=O)Nc2cc3c(cc2OC)CCCC3)cc1Br	NR3A LBD binder 11
Cc1cccc(Nc2nc(-c3ccc(O)c(O)c3)cs2)n1	NR3A LBD binder 39 (no result: Beta cell apopt)
COc1ccccc1-c1oc2ccccc2c1-c1ccc2cc[nH]c2c1	NR3A LBD binder 21 (no result: SKKanGAS inh)
COc1cnc(-c2ccccc2)nc1Oc1ccccc1C	none
Cc1nc(Nc2ccc(Cl)cc2Cl)sc1C(=O)Nc1ccccc1	CSC inhib 83, NR3A LBD binder 43
CC(C)COc1ccc(-c2nnc(-c3ccco3)o2)cc1	none
Oc1ccc(Nc2nc(-c3ccccc3)nc3ccccc23)cc1	NR3A LBD binder 42
COc1ccc(C(=O)Nc2cccc([N+](=O)[O-])c2)cc1Br	NR3A LBD binder 22
Cc1ccc(NNC(=O)c2ccno2)cc1Cl	CSC inhib 97, Beta cell apopt 99
CCNC(=O)C1(C)CCN(C(=O)c2cccnc2SC)C1 (configuration not stated)	none (no result: CSC inhib, SKKanGAS inh, NR3A LBD binder, Mdm2 MdmX PPI, Beta cell apopt)
CC1C(=O)C(C)C(c2cccc(Br)c2)NC1c1cccc(Br)c1 (configuration not stated)	SKKanGAS inh 60
Cc1cc2nc3s/c(=C/c4ccc(-c5ccccc5C(=O)O)o4)c(=O)n3c2cc1C	none
COc1cc(NC(=S)N2CCN(S(=O)(=O)c3ccc(C)cc3)CC2)cc(OC)c1	none
O=C(COC(=O)c1ccc(CO)cc1)Nc1ccc(OC(F)F)cc1	NR3A LBD binder 16
CCc1noc(C)c1C(=O)Nc1cc(S(=O)(=O)N2CCOCC2)ccc1OCC(F)(F)F	none (no result: CSC inhib)
O=Cc1cc(N=Nc2ccccc2Cl)ccc1O	SKKanGAS inh 78
O=C(Nc1ccc(OCC(F)(F)C(F)F)c(C(F)(F)F)c1)c1ccccc1	NR3A LBD binder 27
Nc1cc(N)nc(SCC(=O)c2ccc3c(c2)NC(=O)CO3)n1	NR3A LBD binder 153
CC1(C(=O)NCc2ccccc2)CN(S(C)(=O)=O)CC(=O)N1CCc1ccccc1F (configuration not stated)	none (no result: CSC inhib, SKKanGAS inh, NR3A LBD binder, Mdm2 MdmX PPI, Beta cell apopt)
COc1cc(/C=N\Nc2nncn2N)ccc1OC(C)=O	none
CN(C)CCN(C)C1CN(C2CCCC2)S(=O)(=O)C1 (configuration not stated)	none (no result: CSC inhib, SKKanGAS inh, NR3A LBD binder, Mdm2 MdmX PPI, Beta cell apopt)
O=C1c2c(-c3ccc(Br)cc3)noc2CCN1Cc1cn(Cc2ccccc2)nn1	none (no result: CSC inhib, SKKanGAS inh, NR3A LBD binder, Mdm2 MdmX PPI, Beta cell apopt)
CC(CCc1ccccc1)NS(=O)(=O)c1ccc(Cl)c(C(=O)O)c1 (configuration not stated)	none
CCOC(=O)C1C(C(C)=O)=C(c2ccccc2)c2ccccc2N1S(=O)(=O)C(F)(F)F (configuration not stated)	NR3A LBD binder 11 (no result: CSC inhib, SKKanGAS inh, Beta cell apopt)
CSc1ccc(S(=O)(=O)NCC(=O)OCC(=O)N2CCCC2=O)cc1[N+](=O)[O-]	SKKanGAS inh 68
Cn1nnc(-c2ccc(OCc3ccccc3F)cc2)n1	SKKanGAS inh 53
O=C(NC(=S)Nc1ccc(NC(=O)c2cccs2)cc1)c1ccco1	NR3A LBD binder 24
CCOc1ccc(S(=O)(=O)N2CCC(C(=O)N3CCc4ccccc4C3)CC2)cc1	NR3A LBD binder 20
Cc1ccc(C)c(OCCCCN2CCNCC2)c1C	CSC inhib 129
C/C(=N\O)c1cc(Cl)ccc1O	none
C(=N\Nc1nc2ccccc2[nH]1)/c1ccccc1	none
CC(=O)c1ccc(N(CC(=O)NC2CCS(=O)(=O)C2)S(=O)(=O)c2ccc(Cl)cc2)cc1 (configuration not stated)	none (no result: SKKanGAS inh)
N#CCSc1nc(-c2ccccc2)c2cc(Cl)ccc2n1	NR3A LBD binder 18
COC(=O)C(Cc1ccccc1)NC(=O)CCNC(=O)c1ccc(Br)cc1 (configuration not stated)	none
NC(=O)c1ccsc1NC(=O)COC(=O)c1cc(Cl)ccc1O	NR3A LBD binder 19
NC(=O)c1cccc(NC(=O)Nc2ccc(Cl)cc2)c1	NR3A LBD binder 24
O=[N+]([O-])c1ccc(O)c(/C=N/NC2=NS(=O)(=O)c3ccccc32)c1	SKKanGAS inh 59
O=C(Nc1cccc(C(=O)N2CCOCC2)c1)c1ccccc1	none (no result: CSC inhib)
Cc1ccc(OCC(O)CNS(=O)(=O)c2ccccc2C(=O)O)cc1 (configuration not stated)	NR3A LBD binder 13
Cc1cccc(C(=O)OCC(=O)c2c(C)[nH]c3ccccc23)c1O	NR3A LBD binder 29 (no result: CSC inhib, SKKanGAS inh)
O=C(CNc1ccccc1)N/N=C/c1cn(-c2ccccc2)nc1-c1ccccc1	none
CCCn1nnc(NC(=O)c2ccc3ccccc3c2)n1	none
C=C(CN(C)C)C(=O)c1ccc(C)cc1C	NR3A LBD binder 14 (no result: CSC inhib, SKKanGAS inh, Mdm2 MdmX PPI, Beta cell apopt)
N/C(=N\OC(=O)/C=C/c1ccccc1Cl)c1ccncc1	NR3A LBD binder 12 (no result: CSC inhib)
Cc1c(C(=O)NCCCN2CCCC2=O)oc2ccc(S(=O)(=O)N3CCOCC3)cc12	none (no result: SKKanGAS inh)
